# MITF primary: MITF inhibitors, primary screen, biochemical, AlphaScreen, human; Microphthalmia-associated transcription factor (Homo sapiens), O75030; AlphaScreen MITF homodimerization, bead proximity signal; inhibition, % at 2.6 µM; 650,000 tested, 0.91% active; AID 1259374, 2018; in the data active = inhibition above about 50%;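 also: 0% = vehicle wells with protein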
# GPR151 activ: activators of human GPR151, primary screen, cell-based, PathHunter beta-arrestin, luminescence. activation, % at 11.2 µM. 650,000 tested, 1% active. PathHunter beta-arrestin GPR151 cells; in the data active = activation above about 4.9%;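 also: 0% = median of compound wells and 100% = cells with positive control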
# TEAD-YAP block: TEAD-YAP interaction inhibition, primary screen, TEAD-YAP interaction inhibitor project, luminescence, HEK-TIYL cells; TEAD-Gal4/YAP UAS-luciferase luminescence; inhibition, % at 9.12 µM; 640,000 tested, 1.4% active; AID 1259422, 2018; in the data active = inhibition above about 32%;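 also: 0% = median of test compound wells and 100% = reference inhibitor wells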
# FBW7 act: FBW7 E3 ligase activators, primary screen, biochemical, AlphaScreen, human | F-box/WD repeat-containing protein 7 (Homo sapiens), Q969H0 | AlphaScreen FBW7–phospho-cyclin E peptide binding, activator screen | normalized activity (activation), % at 26.1 µM | 650,000 tested, 0.13% active; in the data active = normalized activity above about 1.9%;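 also: purified mutant Fbw7 with reduced substrate affinity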
# Target sequence (Q969H0 whole entry, looked up): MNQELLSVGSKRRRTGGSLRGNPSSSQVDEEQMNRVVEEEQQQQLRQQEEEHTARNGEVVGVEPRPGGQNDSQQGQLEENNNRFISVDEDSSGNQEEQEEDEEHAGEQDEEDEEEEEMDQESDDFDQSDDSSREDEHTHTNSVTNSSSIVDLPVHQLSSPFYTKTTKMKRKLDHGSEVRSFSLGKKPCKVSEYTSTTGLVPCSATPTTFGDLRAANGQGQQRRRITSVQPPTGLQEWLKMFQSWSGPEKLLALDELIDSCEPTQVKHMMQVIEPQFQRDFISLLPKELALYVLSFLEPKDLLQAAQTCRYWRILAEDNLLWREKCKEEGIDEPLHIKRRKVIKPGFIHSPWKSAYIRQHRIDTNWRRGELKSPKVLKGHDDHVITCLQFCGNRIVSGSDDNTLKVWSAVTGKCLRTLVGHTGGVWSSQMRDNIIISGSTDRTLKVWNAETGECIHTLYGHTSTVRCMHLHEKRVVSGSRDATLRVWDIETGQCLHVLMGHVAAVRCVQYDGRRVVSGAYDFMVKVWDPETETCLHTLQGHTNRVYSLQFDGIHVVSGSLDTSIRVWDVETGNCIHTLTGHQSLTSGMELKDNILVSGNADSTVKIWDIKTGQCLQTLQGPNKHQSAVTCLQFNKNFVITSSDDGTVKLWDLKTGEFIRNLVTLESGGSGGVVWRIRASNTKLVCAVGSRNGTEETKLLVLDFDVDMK
# MITF inh conf: MITF inhibitors, retest of hits, confirmation, biochemical, AlphaScreen, triplicate; shares compounds with MITF primary; 4,700 tested, 16% active; AlphaScreen MITF homodimerization, biotin/His-MITF beads; AID 1259372, 2018; inhibition, % at 2.6 µM;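 active = inhibition above a cutoff derived from the DMSO control wells, cut at about 28% in these data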;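 also: 0% = MITF dimer wells with DMSO only; inhibitors lower the bead chemiluminescence by keeping MITF from dimerizing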
# AlphaScreen DR: AlphaScreen optical interference compounds, dose response, counter-screen, biochemical, HTS | shares compounds with MITF primary | AlphaScreen optical interference counterscreen, cell-free | IC50, µM | 480 tested, 6% active | AID 1259373, 2018; call rule not given here
# AlphaScreen intf2: AlphaScreen optical interference compounds, counter-screen for MITF inhibitor project, biochemical, triplicate; shares compounds with MITF primary; LysRS AlphaScreen counterscreen, signal interference; inhibition, % at 2.6 µM; 4,700 tested, 7.6% active; AID 1259376, 2018;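 active = inhibition above a cutoff derived from the DMSO control wells, cut at about 30% in these data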
# * marks the source's active call; other numbers are inactive results; . = no result shown; ! = a repeat was not active. Hits are enriched below; roughly 3.4% of the tested compounds scored in any of these assays.
SMILES,MITF primary,GPR151 activ,TEAD-YAP block,FBW7 act,MITF inh conf,AlphaScreen intf2,others
COc1cc(/C=C2/NC(=O)N(CC(=O)Nc3ccc(C)cc3)C2=O)ccc1OCC(N)=O,-0.8,0.6,8.4,0.0,.,.,
NCCNCCNCCN,90.9*,0.1,3.2,-0.2,70.2*,100.4*,
CCC(Sc1nc2cc(OC)c(OC)cc2c(=O)n1CCc1ccc(Cl)cc1)C(=O)Nc1cccc(Cl)c1 (stereo not given),-7.0,-0.2,7.5,0.0,.,.,
Brc1cccc(C2Nc3cccc4cccc(c34)N2)c1,-3.9,0.1,-10.9,0.8,.,.,
FC(F)(F)c1cccc(CN2CCSCC2)c1,17.9,0.6,2.8,-0.2,.,.,
CCOc1ccccc1Nc1nncc(=O)[nH]1,-2.9,-0.1,11.2,-0.1,.,.,
Clc1cc2c(c3ncccc13)OCN(C1CCCC1)C2,97.3*,-0.1,65.7*,-1.3,99.1*,100.6*,
CCCS(=O)(=O)N1CCN(C2CCCCC2)CC1,53.0*,-1.7,2.6,-0.1,5.5,16.8,
CC1(C)C(=O)Nc2ccc(-c3ccccc3)cc21,-3.7,0.0,-12.4,-0.1,.,.,
Cn1c2c(c(=O)n(C)c1=O)C(c1ccc(F)cc1)C1=C(CC(C)(C)CC1=O)N2 (stereo not given),2.9,-0.4,10.2,-0.1,.,.,
Nc1cc2c(S(=O)(=O)O)cc(S(=O)(=O)O)cc2cc1S(=O)(=O)O,51.5*,-0.2,0.7,0.0,35.2*,28.1,AlphaScreen DR=>6.48
Cc1ccc(-c2csc3nc(CN(C)C4CCN(C)CC4)[nH]c(=O)c23)cc1,59.5*,0.3,-2.5,-0.2,-0.1,-0.3,
COc1ccc(OC)c(CN2CCN(Cc3ccc(F)cc3)CC2)c1,83.3*,-0.4,2.1,-0.2,37.3*,15.7,AlphaScreen DR=>6.11
CC1CCCCN1Cc1ccccc1C#N (stereo not given),71.1*,1.6,1.1,0.2,-12.5,-7.0,
COc1ccccc1N1CCN(Cc2cc3c(cc2[N+](=O)[O-])OCO3)CC1,-9.0,1.6,-3.0,-0.1,.,.,
COc1cc(NC(=O)C2CCCN(S(=O)(=O)c3c(C)noc3C)C2)cc(OC)c1 (stereo not given),-1.6,-0.3,-7.6,-0.1,.,.,
COc1ccc(S(=O)(=O)Oc2cccc(C=C3C(=O)NC(=S)NC3=O)c2)cc1,4.5,-0.7,6.4,0.7,.,.,
CC1(C)CC(N2COc3c(cc(Cl)c4cccnc34)C2)CC(C)(C)N1,52.0*,-1.0,40.3*,-0.3,68.0*,99.9*,
CCOC(=O)c1c(-c2ccco2)csc1NC(=O)CN1CCN(C)CC1,16.2,-1.2,-1.8,0.0,.,.,
COc1ccc(NCc2ccc(-c3nccnc3NS(=O)(=O)C3CC3)cc2)cc1,11.6,0.0,3.3,-0.1,.,.,
COc1ccccc1NC(=O)N1CCCC1C(=O)NCc1ccccc1Cl (stereo not given),73.0*,-1.2,-2.0,0.0,-2.8,8.5,
Cc1ccc2c(c1)N(CC(=O)OC(CC(C)C)C(=O)NC1CCCC1)C(=O)CO2 (stereo not given),54.0*,0.0,2.7,0.2,2.0,13.8,
OCCNc1ncnc2scc(-c3ccccc3)c12,19.9,-0.2,18.6,1.1,.,.,
O=C(Nc1cccc(O)c1)c1cc(-c2cccnc2)on1,-12.2,-2.2,-17.8,0.1,.,.,
COc1ccc(CC(=O)Nc2c3c(nn2C(C)(C)C)CSC3)cc1,13.5,-0.3,9.8,-0.1,.,.,
SMILES,MITF primary,GPR151 activ,TEAD-YAP block,FBW7 act,MITF inh conf,AlphaScreen intf2,others
O=C(NCc1cccs1)Nc1ccccc1,-3.9,0.2,-13.6,0.1,.,.,
COC(C)(C)CNC(=O)C1CCN(C2CCN(Cc3cccc(C)n3)CC2)CC1,81.2*,-0.4,10.2,-0.2,72.5*,3.5,AlphaScreen DR=>6.48
O=c1c(-c2cnn(-c3ccccc3)c2)coc2c(O)c(O)ccc12,7.2,-0.1,-77.4,-0.1,.,.,
O=[N+]([O-])c1cc(C2C=C(c3ccc(Cl)cc3)Nc3nnnn32)ccc1Cl (stereo not given),64.5*,-0.8,0.0,-0.1,8.0,7.5,
C=CC1=C(C)C2=Cc3c(C=C)c(C)c4[n]3[Sn+2][n]3c(c(C)c(CCC(=O)O)c3=CC3=NC(=C4)C(C)=C3CCC(=O)O)=CC1=N2,54.6*,0.4,.,-0.1,62.5*,-17.3,AlphaScreen DR=>6.48
O=C(NCc1ccco1)c1ccc(CS(=O)c2ccc(Br)cc2)o1 (stereo not given),76.9*,0.7,-1.3,-0.1,-11.3,-1.6,
CCN(C(=O)C1COc2ccccc2O1)C12CC3CC(CC(C3)C1)C2 (stereo not given),60.8*,-1.8,5.4,0.4,70.7*,1.1,AlphaScreen DR=>6.83
COc1ccccc1/C=C(/C(=O)OCC(N)=O)c1ccccc1,-0.9,0.5,7.2,0.1,.,.,
CCOC(=O)C1=C(C)N=c2s/c(=C\c3cc(Cl)c(OC)c(OC)c3)c(=O)n2C1c1ccc(OCC)cc1 (stereo not given),50.8*,-0.3,-2.3,-0.1,-8.7,-7.4,
CCN1CCN(C(c2ccc(C)cc2)c2nnnn2C(C)(C)CC)CC1 (stereo not given),52.0*,-0.3,-2.9,0.3,6.8,21.1,
C=CCn1c(SCc2cc(F)ccc2F)nc2cc(C(=O)NCc3ccco3)ccc2c1=O,-95.0,-0.5,3.5,0.1,.,.,
CCOc1ccc(/C=C/C(=O)Nc2nc3ccc(S(C)(=O)=O)cc3s2)cc1OC,73.2*,0.3,-0.8,0.1,-0.8,2.1,
CCOc1cc(CN2CCN(Cc3cc(OC)c(OC)cc3OC)CC2)ccc1OC,7.4,-0.2,5.5,0.2,.,.,
CCOc1ccccc1CN(CCc1ccc2c(c1)OCO2)Cc1cccnc1,78.1*,0.4,-7.0,0.4,4.9,10.9,
N#C/C(=C\c1ccco1)C(=O)Nc1ccc(Cl)cc1,18.0,-1.2,-27.2,-0.1,.,.,
COCCNC(=O)c1ccc(NC2=NC3CS(=O)(=O)CC3S2)cc1 (stereo not given),3.0,-0.3,5.8,0.0,.,.,
COc1cc(CC2(CCC(=O)N(C)CCc3c(C)n[nH]c3C)CCC(=O)N2)ccc1F (stereo not given),6.2,-0.2,-3.3,0.6,.,.,
Cc1ccc(C(NC(=O)/C=C\c2ccc3c(c2)OCO3)C(=O)Nc2ccc3c(c2)OCO3)cc1 (stereo not given),67.9*,1.5,11.8,0.0,-21.5,-0.3,
O=C(COc1ccccc1F)OCCN1CCCC1,56.9*,-0.9,-7.6,0.5,5.5,5.7,
O=C(CNCCc1ccc2c(c1)OCCO2)N1CCc2ccccc21,50.7*,0.4,6.7,-0.1,-2.8,7.1,
CC1=C/C(=N\N=C2\NC(=O)C(CC(=O)Nc3ccc(C(=O)O)cc3)S2)CC(C)(C)C1 (stereo not given),67.9*,-1.6,-2.0,-0.1,72.1*,12.9,AlphaScreen DR=>6.48
CCOC(=O)Cn1nnnc1CN(Cc1cc2ccc(C)cc2[nH]c1=O)C1CCCC1,1.4,-0.1,8.3,0.2,.,.,
CC1(C)CC2CC(C)(CN2C2CC(=O)N(c3ccc(F)cc3)C2=O)C1 (stereo not given),6.5,1.8,-2.8,0.0,.,.,
CN1CCN(CC(=O)Nc2ccc(N3CCCCCC3)cc2)CC1,55.4*,0.2,-2.6,-0.3,-12.6,37.2*,

# From PubChem BioAssay
